Source: PubChem BioAssay (NCATS)
Results filed as inconclusive are left out. The source made the active and inactive calls. Unless noted, calls come from the whole dose curve; as a rule, active = well fitted curve in the direction sought with a large enough effect; inconclusive = small, poorly fitted or top-dose-only effect, or another doubt; inactive = no such curve, though single readings can be large; an effect the other way counts as inactive or inconclusive.

Key:
[1] = target: Lysosomal acid glucosylceramidase (Homo sapiens) (UniProt P04062); assay: Glucocerebrosidase-p2 (AID 348; in the data active = potency below about 10 µM; note: potency is the fitted concentration of half-maximal effect); settings: purified GBA, blue fluorogenic substrate, 40 min
Chain of Lysosomal acid glucosylceramidase (Homo sapiens) (P04062 whole entry, looked up): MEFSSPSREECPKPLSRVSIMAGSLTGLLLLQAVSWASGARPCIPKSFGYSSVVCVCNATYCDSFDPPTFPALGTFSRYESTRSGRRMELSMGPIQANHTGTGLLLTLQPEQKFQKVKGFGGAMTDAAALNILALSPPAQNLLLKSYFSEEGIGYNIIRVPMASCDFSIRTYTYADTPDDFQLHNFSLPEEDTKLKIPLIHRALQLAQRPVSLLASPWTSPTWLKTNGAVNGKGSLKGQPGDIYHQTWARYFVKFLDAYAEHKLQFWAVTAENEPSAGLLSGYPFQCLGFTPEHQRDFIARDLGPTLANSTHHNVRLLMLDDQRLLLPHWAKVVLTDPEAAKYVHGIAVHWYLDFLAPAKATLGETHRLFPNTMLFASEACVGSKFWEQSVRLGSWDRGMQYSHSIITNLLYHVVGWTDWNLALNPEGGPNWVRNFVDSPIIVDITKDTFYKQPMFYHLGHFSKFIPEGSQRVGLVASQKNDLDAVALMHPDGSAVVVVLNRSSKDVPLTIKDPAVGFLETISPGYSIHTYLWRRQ
Procedure, shortened: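 Normal human glucocerebrosidase (0.2 nM) with blue fluorogenic substrate (80 uM final) in citrate/phosphate pH 5.9 with 10mM sodium taurocholate, 0.01% tween-20; 40 min RT, NaOH/glycine stop; fluorescence Ex 365/Em 440; AC50 from a titration from 0.6 nM upwards.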

[2] = AP1 Signaling Pathway (AID 357; active = well fitted curve in either direction with a large enough effect, not every such curve was filed as active;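 note: ME-180 reporter cells stimulated with EGF at its EC50 level; % is set by controls: 0 for no effect and ±100 for the full control effect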); settings: ME-180 AP-1-bla reporter, EGF-induced, beta-lactamase ratio, 5 h; at 7.69 µM (top of the series) unless noted
Procedure, shortened: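 AP-1-bla ME-180 cells, Opti-MEM + 0.5% dialyzed FBS, plated overnight 37 °C. Cpd titration + EC50 EGF, 5 h 37 °C. CCF4 2.5 h RT; ex 405, em 460/530 ratio → %activity, AC50.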

[3] = target: Cytochrome P450 1A2 (Homo sapiens) (UniProt P05177); assay: p450-cyp1a2 (AID 410; calls by dose curve; note: potency is the fitted concentration of half-maximal effect;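 for activity change, negative = inhibition: -100% = full effect of reference inhibitor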); settings: recombinant CYP1A2, luciferin-ME demethylation, luminescence; series mostly up to 57 µM
Chain of Cytochrome P450 1A2 (Homo sapiens) (P05177 whole entry, looked up): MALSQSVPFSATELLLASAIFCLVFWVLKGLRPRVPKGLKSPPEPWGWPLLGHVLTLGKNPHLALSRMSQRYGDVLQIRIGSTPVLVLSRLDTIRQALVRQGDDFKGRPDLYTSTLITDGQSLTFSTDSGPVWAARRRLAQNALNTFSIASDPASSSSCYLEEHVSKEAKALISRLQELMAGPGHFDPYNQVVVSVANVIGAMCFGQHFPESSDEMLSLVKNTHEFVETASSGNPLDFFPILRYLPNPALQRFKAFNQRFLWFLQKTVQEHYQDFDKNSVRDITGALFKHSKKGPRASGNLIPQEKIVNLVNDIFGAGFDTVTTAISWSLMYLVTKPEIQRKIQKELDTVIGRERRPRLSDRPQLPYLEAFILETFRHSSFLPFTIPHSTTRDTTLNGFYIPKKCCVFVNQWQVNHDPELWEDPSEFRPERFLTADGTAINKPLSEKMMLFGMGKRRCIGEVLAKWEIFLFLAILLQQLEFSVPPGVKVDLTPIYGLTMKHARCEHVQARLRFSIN
Procedure, shortened: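 Luminescent demethylation readout: Luciferin-ME (100uM, equal to Km) turned over by 20nM CYP1A2 for 60 min at room temperature after NADPH regeneration addition, following 10 min compound preincubation. Normalization used 57 uM furafylline as full inhibition.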

[4] = NFAT Signaling Pathway (AID 444; active = well fitted curve in either direction with a large enough effect, not every such curve was filed as active;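 note: carbachol stimulus at about its EC50 of 1 µM final; % is set by controls: 0 for no effect and ±100 for the full control effect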); settings: Jurkat NFAT-bla M1, carbachol, beta-lactamase ratio, 5 h; at 7.69 µM (top of the series) unless noted
Procedure, shortened: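 Jurkat cells with NFAT-driven β-lactamase reporter and co-expressed M1 receptor, stimulated with carbachol (final 1 uM, ~EC50), compound titration, 5 h at 37 °C. CCF4 loaded 1 h at RT; 460/530 nm ratio gave %activity and AC50.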

[5] = Stat Signaling Pathway (AID 446; active = well fitted curve in either direction with a large enough effect, not every such curve was filed as active;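 note: ME-180 cervical cancer cells given 40 pM IL-6 alongside compound; SIE-controlled beta-lactamase reporter measured as 460/530 nm FRET emission ratio; % is set by controls: 0 for no effect and ±100 for the full control effect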); settings: ME-180 SIE beta-lactamase reporter, IL-6 stimulated, 5 h; at 7.69 µM (top of the series) unless noted
Procedure, shortened: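 FRET read-out (405 nm excitation, 460/530 nm emission) of a beta-lactamase reporter under a STAT-inducible element in ME-180 cervical carcinoma cells. Cells with compound receive 40 pM IL-6 for 5 h. Values are normalised to AC90 stimulation and AC90 JAK-inhibitor controls.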

[6] = target: Glucocorticoid receptor (Homo sapiens) (UniProt P04150); assay: GR-GFP Redistribution (AID 450;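 active = compounds whose dose series gives a full or clear partial fitted curve of increased nuclear translocation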; note: potency is the fitted concentration of half-maximal effect); settings: U2OS GR-GFP nuclear translocation, laser cytometry, 2 h
Chain of Glucocorticoid receptor (Homo sapiens) (P04150 whole entry, looked up, the tested form may be a part): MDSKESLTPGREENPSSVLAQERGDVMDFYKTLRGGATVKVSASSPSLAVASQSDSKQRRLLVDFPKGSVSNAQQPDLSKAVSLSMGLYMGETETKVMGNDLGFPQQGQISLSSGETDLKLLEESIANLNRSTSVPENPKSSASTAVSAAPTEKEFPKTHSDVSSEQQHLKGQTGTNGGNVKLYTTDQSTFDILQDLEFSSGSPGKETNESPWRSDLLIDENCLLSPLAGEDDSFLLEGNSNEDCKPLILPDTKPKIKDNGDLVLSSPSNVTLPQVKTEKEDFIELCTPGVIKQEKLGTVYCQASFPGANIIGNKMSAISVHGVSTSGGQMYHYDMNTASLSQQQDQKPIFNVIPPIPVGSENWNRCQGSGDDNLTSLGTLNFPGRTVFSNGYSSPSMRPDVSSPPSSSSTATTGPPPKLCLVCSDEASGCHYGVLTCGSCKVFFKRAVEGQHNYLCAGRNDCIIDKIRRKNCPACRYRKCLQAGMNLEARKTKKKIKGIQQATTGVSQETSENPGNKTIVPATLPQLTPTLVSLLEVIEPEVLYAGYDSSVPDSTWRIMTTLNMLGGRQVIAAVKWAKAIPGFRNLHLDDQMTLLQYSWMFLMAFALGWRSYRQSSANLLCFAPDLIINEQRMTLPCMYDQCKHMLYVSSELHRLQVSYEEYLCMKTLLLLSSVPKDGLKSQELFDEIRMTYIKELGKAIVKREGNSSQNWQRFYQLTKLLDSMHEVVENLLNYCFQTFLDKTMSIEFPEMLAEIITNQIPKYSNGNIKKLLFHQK

[7] = target: Glucocorticoid receptor (Homo sapiens) (UniProt P04150); assay: GR-EFC Redistribution (AID 451; calls by dose curve; note: potency is the fitted concentration of half-maximal effect); settings: CHO-K1 GR-EFC translocation, beta-gal luminescence, 2 h
Procedure, shortened: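 CHO-K1 cells expressing nuclear EA and GR-ED fragments of b-gal; compounds titrated up to 46 uM final, 2 h at 37 C. GR nuclear translocation read as complemented b-gal luminescence after 1 h RT detection.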

[8] = target: Mitogen-activated protein kinase 10 (Mus musculus) (UniProt Q61831); assay: JNK3 AlphaScreen Assay (AID 530; active = well fitted curve in either direction with a large enough effect, not every such curve was filed as active;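 note: kinase came from lysate of stimulated human HepG2 cells; signal reports phosphorylation of biotinylated GST-cJun 1-79 at Ser73 with 10 µM ATP; % is set by controls: 0 for no effect and ±100 for the full control effect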); settings: JNK3 lysate, c-Jun phosphorylation; series mostly up to 57.1 µM
Procedure, shortened: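 Activity was read by AlphaScreen after JNK3-containing HepG2 lysate (cytokine pre-activated) phosphorylated biotinylated GST-cJun with 10 uM ATP at room temperature. Phospho-Ser73 cJun antibody with Protein-A acceptor beads provided detection.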

[9] = target: 3',5'-cyclic-AMP phosphodiesterase 4B (Homo sapiens) (UniProt Q07343); assay: qHTS Assay for Inhibitors of PDE-IV (AID 607; active = well fitted activation curve with a large enough effect in the main read-out, with a control signal flat, not every such curve was filed as active; note: % of control where 0% means no effect); settings: HEK293 ACTOne CNG channel cells, membrane potential fluorescence; series mostly up to 22.9 µM
Chain of 3',5'-cyclic-AMP phosphodiesterase 4B (Homo sapiens) (Q07343 whole entry, looked up): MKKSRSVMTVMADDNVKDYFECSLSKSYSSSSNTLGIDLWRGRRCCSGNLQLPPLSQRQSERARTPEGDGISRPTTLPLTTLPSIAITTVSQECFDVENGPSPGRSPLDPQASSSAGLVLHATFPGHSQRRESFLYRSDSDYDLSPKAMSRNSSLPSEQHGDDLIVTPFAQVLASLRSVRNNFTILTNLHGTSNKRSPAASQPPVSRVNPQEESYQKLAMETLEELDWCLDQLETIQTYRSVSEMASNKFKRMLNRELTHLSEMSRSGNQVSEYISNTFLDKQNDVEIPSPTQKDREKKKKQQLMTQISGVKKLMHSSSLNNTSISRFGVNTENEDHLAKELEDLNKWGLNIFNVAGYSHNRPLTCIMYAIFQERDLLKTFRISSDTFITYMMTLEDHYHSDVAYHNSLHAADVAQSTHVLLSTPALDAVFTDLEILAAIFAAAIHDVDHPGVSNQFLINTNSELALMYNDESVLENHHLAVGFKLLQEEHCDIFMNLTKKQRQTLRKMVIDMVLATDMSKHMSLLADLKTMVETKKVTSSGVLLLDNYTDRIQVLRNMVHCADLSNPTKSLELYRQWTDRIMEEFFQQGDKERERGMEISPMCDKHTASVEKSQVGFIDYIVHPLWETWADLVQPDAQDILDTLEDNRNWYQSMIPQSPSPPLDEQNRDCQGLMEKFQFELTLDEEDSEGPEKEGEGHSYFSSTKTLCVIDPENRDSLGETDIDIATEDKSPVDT
Procedure, shortened: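 Cell-based read-out of cAMP via a modified cyclic nucleotide-gated channel and membrane potential dye (535/590 nm) in HEK293 cells expressing PDE4 endogenously. Compounds tested up to 22.9 uM final; 100 uM RO 20-1724 reference.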

[10] = target: Cytochrome P450 3A4 (Homo sapiens) (UniProt P08684); assay: qHTS Assay for Activators of Cytochrome P450 3A4 (AID 885); settings: recombinant CYP3A4, Luciferin-PPXE luminescence, 60 min; series mostly up to 57.1 µM; note: nearly all actives have a fitted effect of over 65% in size
Chain of Cytochrome P450 3A4 (Homo sapiens) (P08684 whole entry, looked up): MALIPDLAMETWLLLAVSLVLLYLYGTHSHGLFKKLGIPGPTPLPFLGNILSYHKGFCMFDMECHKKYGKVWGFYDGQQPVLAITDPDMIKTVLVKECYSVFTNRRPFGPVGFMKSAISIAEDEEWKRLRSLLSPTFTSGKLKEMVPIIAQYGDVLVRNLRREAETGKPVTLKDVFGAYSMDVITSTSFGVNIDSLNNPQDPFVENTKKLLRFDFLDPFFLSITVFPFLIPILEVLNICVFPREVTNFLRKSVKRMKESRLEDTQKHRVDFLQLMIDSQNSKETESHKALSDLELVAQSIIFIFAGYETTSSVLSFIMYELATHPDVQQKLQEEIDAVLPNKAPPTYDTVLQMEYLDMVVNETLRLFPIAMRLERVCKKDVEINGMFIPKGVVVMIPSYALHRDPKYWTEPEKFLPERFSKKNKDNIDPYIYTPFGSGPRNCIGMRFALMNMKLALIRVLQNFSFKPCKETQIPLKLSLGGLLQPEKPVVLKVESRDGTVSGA
Procedure, shortened: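 Luminescent readout of luciferin formed from 25 uM Luciferin-PPXE (KM level) by 20 nM CYP3A4 in 200 mM KPO4, with 60 min NADPH-driven reaction at room temperature after 10 min compound exposure. Ketoconazole (57 uM) defined 100% inhibition.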

[11] = qHTS Assay for Lipid Storage Modulators (AID 1519; calls by dose curve); settings: Drosophila S3 cells, BODIPY lipid droplet/cell ratio, laser cytometry, cells loaded with oleic acid; for activity change, negative = inhibition: at 57.5 µM (top of the series)
Procedure, shortened: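 Cells seeded at 5,000 per well were treated with compounds over a concentration series and loaded with oleic acid (400 uM, as added). Lipid droplet fluorescence (488 nm excitation, 500-530 nm channel) was read by laser-scanning cytometry and normalized to 20 uM Triacsin C.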

[12] = target: Dual specificity protein kinase CLK4 (Homo sapiens) (UniProt Q9HAZ1); assay: qHTS Assay for Inhibitors of CDC-like Kinase 4 (ADP-FP Assay) (AID 1795); settings: Transcreener ADP fluorescence polarization; series mostly up to 50 µM;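 note: recombinant human CLK4 phosphorylating RS repeat peptide at 1 µM ATP; % is set by controls: 0 for no effect and ±100 for the full control effect; nearly all actives have a fitted effect of over 60% in size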
Chain of Dual specificity protein kinase CLK4 (Homo sapiens) (Q9HAZ1 whole entry, looked up): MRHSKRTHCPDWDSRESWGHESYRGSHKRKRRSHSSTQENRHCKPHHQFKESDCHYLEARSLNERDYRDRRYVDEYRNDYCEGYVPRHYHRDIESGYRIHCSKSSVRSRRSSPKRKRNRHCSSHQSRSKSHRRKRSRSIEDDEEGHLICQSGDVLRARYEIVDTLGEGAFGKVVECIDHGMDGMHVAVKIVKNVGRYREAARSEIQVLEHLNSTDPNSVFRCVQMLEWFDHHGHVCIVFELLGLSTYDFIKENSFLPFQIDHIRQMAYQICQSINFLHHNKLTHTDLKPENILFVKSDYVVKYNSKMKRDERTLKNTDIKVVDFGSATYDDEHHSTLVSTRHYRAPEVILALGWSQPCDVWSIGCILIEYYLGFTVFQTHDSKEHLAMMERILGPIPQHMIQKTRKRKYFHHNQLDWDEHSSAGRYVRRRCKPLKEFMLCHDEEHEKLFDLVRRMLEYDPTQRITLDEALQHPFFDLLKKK
Procedure, shortened: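 Recombinant Clk4 (6.25 nM) phosphorylated 100 uM RS repeat peptide with 1 uM ATP in 25 mM Tris pH 7.5, 10 mM MgCl2, 0.5 mM EGTA, 2.5 mM DTT, 0.01% Triton X-100 for 1 h. ADP was detected by Transcreener ADP2 competitive fluorescence polarization after 30 min at room temperature.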

[13] = target: Ubiquitin carboxyl-terminal hydrolase 1 (Homo sapiens) (UniProt O94782); assay: Inhibitors of USP1/UAF1: Pilot qHTS (AID 504865); settings: purified USP1/UAF1, Ub-rhodamine cleavage fluorescence; series mostly up to 54.9 µM; note: nearly all actives have a fitted effect of over 35% in size; note: potency is the fitted concentration of half-maximal effect
Chain of Ubiquitin carboxyl-terminal hydrolase 1 (Homo sapiens) (O94782 whole entry, looked up): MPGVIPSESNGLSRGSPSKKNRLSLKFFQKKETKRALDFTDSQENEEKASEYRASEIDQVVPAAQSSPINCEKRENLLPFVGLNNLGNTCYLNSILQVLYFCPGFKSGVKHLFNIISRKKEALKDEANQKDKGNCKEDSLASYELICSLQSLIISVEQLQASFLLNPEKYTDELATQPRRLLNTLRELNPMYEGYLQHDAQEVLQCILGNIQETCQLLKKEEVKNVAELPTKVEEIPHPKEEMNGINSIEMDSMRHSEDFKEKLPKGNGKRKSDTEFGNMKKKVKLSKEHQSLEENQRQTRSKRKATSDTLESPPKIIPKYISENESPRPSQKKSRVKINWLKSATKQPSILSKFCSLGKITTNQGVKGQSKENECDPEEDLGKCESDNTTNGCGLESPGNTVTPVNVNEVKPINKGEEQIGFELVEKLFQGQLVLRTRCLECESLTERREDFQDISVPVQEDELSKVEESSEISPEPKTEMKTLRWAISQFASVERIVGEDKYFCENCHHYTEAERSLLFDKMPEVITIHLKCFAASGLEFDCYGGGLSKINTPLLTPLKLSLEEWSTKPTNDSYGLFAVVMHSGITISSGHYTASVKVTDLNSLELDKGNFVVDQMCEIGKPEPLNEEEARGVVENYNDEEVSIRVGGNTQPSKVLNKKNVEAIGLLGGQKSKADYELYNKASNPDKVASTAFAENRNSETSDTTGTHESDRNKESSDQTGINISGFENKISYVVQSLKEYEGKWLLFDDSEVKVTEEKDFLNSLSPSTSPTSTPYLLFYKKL
Procedure, shortened: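 USP1/UAF1 complex at 1 nM preincubated 15 min at room temperature with compound, then Ub-Rho substrate added at 150 nM final. Fluorescence (480/540 nm) read kinetically in 50 mM HEPES pH 7.8, 0.5 mM EDTA, 1 mM TCEP, 0.1 mg/ml BSA, 0.01% Tween-20.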

[14] = Primary qHTS for small molecule stabilizers of the endoplasmic reticulum resident proteome: Secreted ER Calcium Modulated Protein (SERCaMP) assay (AID 1508630); settings: SH-SY5Y GLuc-SERCaMP (Gaussia luciferase released on ER calcium loss) secretion, thapsigargin, luminescence; series mostly up to 38.4 µM; note: % is set by controls: 0 for no effect and ±100 for the full control effect
Procedure, shortened: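 The SH-SY5Y reporter protocol was run at 3 concentrations up to 38.3 uM (primary) or 11 concentrations (follow-up): 16 h compound, 100 nM thapsigargin for 4 h, then extracellular luciferase luminescence.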

[15] = target: Cytochrome P450 3A4 (Homo sapiens) (UniProt P08684); assay: qHTS Assay for Inhibitors and Substrates of Cytochrome P450 3A4 (AID 884); settings: recombinant CYP3A4, Luciferin-PPXE luminescence; series mostly up to 57.1 µM; note: potency is the fitted concentration of half-maximal effect; nearly all actives have a fitted effect of over 50% in size
Procedure, shortened: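 Luminescent readout of luciferin produced by CYP3A4 (20 nM) dealkylation of Luciferin-PPXE, 25 uM (its KM). NADPH-driven reaction ran 60 min at RT after 10 min compound preincubation; data scaled to 57 uM ketoconazole as 100% inhibition.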

[16] = Confirmation and Secondary Assay for Modulators of Hemoglobin Beta Chain Splicing at IVS2 654 locus (AID 910); settings: HeLa EGFP-654 splicing reporter, GFP fluorescence, 48 h; series mostly up to 38.3 µM;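 note: HeLa cells stably carrying EGFP split by mutant beta-globin IVS2-654 intron; % of control where 0% means no effect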
Procedure, shortened: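 HeLa cells stably expressing EGFP interrupted by β-globin IVS2-654 intron, seeded overnight in Opti-MEM/2% FCS, then treated 2 days at 37 °C. Restored splicing read as total peak GFP intensity per well by laser scanning cytometry (488 nm excitation, 500–520 nm emission); 500 nM antisense PNA as control.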

[17] = Confirmation and Secondary Assay for Modulators of Hemoglobin Beta Chain Splicing at IVS2 705 locus (AID 930); settings: HeLa EGFP-705 splicing reporter, GFP fluorescence, 48 h; series mostly up to 38.3 µM;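 note: HeLa cells stably expressing the EGFP-705 splicing reporter; GFP fluorescence per well restored by corrected splicing of the IVS2-705 intron in EGFP; % of control where 0% means no effect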
Procedure, shortened: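 Secondary splice-site specificity test uses HeLa expressing CMV-driven EGFP interrupted by IVS2-705; cells were treated 2 days at 37C with 500 nM antisense PNA as positive control.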

[18] = qHTS Assay for Identification of Small Molecule Agonists for Hypoxia Response Element Signaling Pathway (AID 914; active = well fitted activation curve with a large enough effect in the signal ratio, with a control signal flat, not every such curve was filed as active; the % refers to the signal ratio; note: % of control where 0% means no effect); settings: ME-180 (cervical carcinoma) HRE-bla reporter, beta-lactamase ratio, CoCl2, 17 h; activation: stronger effect = higher value
Procedure, shortened: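 qHTS titration; ME-180 HRE-bla cells; EC50 CoCl2 co-treatment, 17 h at 37 degrees Celsius; CCF4 dye, ex 405nm, em 460nm and 530nm; %Activity from ratio; AC50.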

[19] = measured here: cell count channel max response
[20] = measured here: lipid channel max response

| SMILES | Potency [1] | activity change, negative = inhibition [2] | Potency [3] | activity change, negative = inhibition [4] | activity, negative = inhibition [5] | Potency [6] | Potency [7] | outcome [8] | Potency [9] | Potency [10] | activity change, negative = inhibition [11] | max response [11, 19] | max response [11, 20] | Potency [12] | Potency [13] | Potency [14] | Potency [15] | outcome [16] | outcome [17] | activation [18] |
| --- | --- | --- | --- | --- | --- | --- | --- | --- | --- | --- | --- | --- | --- | --- | --- | --- | --- | --- | --- | --- |
| CN1CCN(c2ncnc3ccc(-c4ccc(C(=O)N(C)C)cc4)cc23)CC1 | > 11.4 µM (inactive) | -10.8% (inactive) | inactive | 1.97% (inactive) | -6.95% (inactive) | > 46 µM (inactive) | > 46 µM (inactive) | inactive | inactive | inactive | 2.73% (inactive) | 23.5% | 25.5% | inactive | inactive | inactive |  |  |  |  |
| COc1ccc(CNc2ccnc(-c3ccccc3C(F)(F)F)n2)c(OC)c1 | > 11.4 µM (inactive) | -17.1% (inactive) | 15.8 µM (active) | -5.1% (inactive) | 1.22% (inactive) | > 46 µM (inactive) | > 46 µM (inactive) | inactive | inactive | inactive | 6.23% (inactive) | 3.1% | 8.88% |  | 11.2 µM (active) | inactive | 3.16 µM (active) | inactive | inactive |  |
| Cc1noc(C)c1-c1nccc(NCc2cccnc2)n1 | > 11.4 µM (inactive) | 7.38% (inactive) | 0.158 µM (active) | -9.01% (inactive) | 10.1% (inactive) | > 46 µM (inactive) | > 46 µM (inactive) | inactive | inactive | inactive | 4.68% (inactive) | 14.6% | 21.8% |  | inactive | inactive | 3.98 µM (active) | inactive | inactive |  |
| Cc1cnc(CNc2ccnc(-c3ccccc3Cl)n2)cn1 | > 11.4 µM (inactive) | -1.45% (inactive) | 12.6 µM (active) | -3.33% (inactive) | 7.09% (inactive) | > 46 µM (inactive) | > 46 µM (inactive) | inactive | inactive | inactive | 7.03% (inactive) | 7.84% | 16.2% |  | inactive | inactive |  | inactive | inactive |  |
| COc1cccc(-c2cc(NCc3cccs3)ncn2)c1 | > 11.4 µM (inactive) | 3.15% (inactive) | 1.26 µM (active) | 17% (inactive) | -4.26% (inactive) | > 46 µM (inactive) | > 46 µM (inactive) | inactive |  |  | 9.36% (inactive) | 10.6% | 25% |  | inactive | inactive | 7.94 µM (active) | inactive | inactive | -6.23% (inactive) |
